Shiga inhibitor = A qHTS for Small Molecule Inhibitors of Shiga Toxin | Vero cells, Shiga toxin protein synthesis inhibition reporter | inhibition, % at 38.7 µM | actives 9.2% (n = 290,000); in the data active means inhibition mostly above about 28%, no sharp cut-off; inactive means mostly below about 43%; further: 0% is about no effect
CHX counter = Cycloheximide Counterscreen for Small Molecule Inhibitors of Shiga Toxin; cell reporter, cycloheximide protein synthesis inhibition counterscreen; max response, %; actives 12% (n = 300,000); in the data active means max response mostly above about 13%, no sharp cut-off; inactive means mostly below about 14%; further: read at 38.3 µM for the half of the compounds with a filed dose; 0% is about no effect
HCV inhibitor = qHTS Assay for Inhibitors of Hepatitis C Virus (HCV); actives 3.4% (n = 340,000); Potency, µM (series often up to 41.8 µM), for inactives: at the highest dose activity change, negative = inhibition, actives largely listed as inhibitors; Huh7.5.1 HCVcc-Cre infection, luciferase reporter, 44 h; AID 651820, 2012; further: potency means the concentration at half of the fitted maximal effect; on the % scale 0 is the no-effect control and ±100 the full control effect
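Seed cells (1,000/well) for 4 h; treat with compound and infect with HCVcc-Cre, moi about 0.5. Incubate 44 h, then detect luciferase activity.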
HCMV inh = qHTS Assay for inhibitors of the human cytomegalovirus (HCMV); HFF cells, HCMV-luciferase reporter, 72 h; hits give low values; activity change, negative = inhibition, % at 57.5 µM; AID 1259415, 2018; actives 4.5% (n = 410,000); in the data active means activity change below about -60%; inconclusive means no clear call, values can overlap the other calls; inactive means above about -39%; further: on the % scale 0 is the no-effect control and ±100 the full control effect
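Two-dose cell screen: HFF monolayers treated with compounds and infected with luciferase-expressing HCMV at 1 PFU/cell, 72 h at 37C, then lysed for luciferase measurement.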
Pf growth 96h = Primary qHTS for delayed death inhibitors of the malarial parasite plastid, 96 hour incubation. Potency, µM (doses to about 28.7 µM), for inactives: at the top dose activity change, negative = inhibition, hits mostly inhibitors. P. falciparum luciferase reporter growth, 96 h. AID 504834, 2011. actives 6.9% (n = 320,000); further: potency means the concentration at half of the fitted maximal effect; on the % scale 0 is the no-effect control and ±100 the full control effect
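Plates of compound plus infected erythrocytes (2% hematocrit, 0.05% parasitemia final) incubate 96 hours, 37 C, 5% CO2. Detection reagent added; reduced luminescence from the parasites' luciferase reporter flags inhibition.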
Pf growth 48h = Primary qHTS for delayed death inhibitors of the malarial parasite plastid, 48 hour incubation | P. falciparum luciferase growth in erythrocytes, 48 h | Potency, µM (series often up to 28.7 µM), for inactives: top-dose activity change, negative = inhibition, most hits filed as inhibitors | actives 5.9% (n = 310,000) | AID 504832, 2011; further: potency means the concentration at half of the fitted maximal effect; on the % scale 0 is the no-effect control and ±100 the full control effect
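Luciferase-expressing P. falciparum in infected erythrocytes (2% hematocrit, 0.1% parasitemia final) in RPMI 1640/0.5% Albumax were exposed to compound for 48 hours at 37 C, 5% CO2; growth read as luminescence.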
Active calls of the source: *; i = inactive; ? = inconclusive; / = no result given; + = active, no number; ! = repeats disagree; [ ] = remark or other dose. Sampled rows, rich in hits. Any-hit rate of the full collection: about 21%. Unless noted, the call rests on the fitted dose curve; in most records, active means well fitted inhibition curve with a large enough effect; inconclusive means small, poorly fitted or top-dose-only effect, or another doubt; inactive means no such curve, though single readings can be large or run the other way.

SMILES	Shiga inhibitor	CHX counter	HCV inhibitor	HCMV inh	Pf growth 96h	Pf growth 48h
COc1ccc2nc(-c3ccccc3)cc(C(=O)OCC(=O)N3CC(C)OC(C)C3)c2c1 (configuration not stated)	/	/	?	0	?	12µM*
CN(c1ccccc1)S(=O)(=O)c1cc(C(=O)NCc2ccco2)ccc1Cl	/	/	/	56	/	/
Cc1cc(C(=O)NC2Cc3ccccc3C2)c(C)o1	66*	57*	2%	69	276%	171%
CC(C)[C@H](NC(=O)[C@H]1N2C(=O)c3ccccc3C2SC1(C)C)C(=O)NCc1ccco1 (some centres not stated)	-3	-14	2%	+	?	?
COc1ccccc1-c1ccc([C@@H]2C[C@H]3[C@H](CON3C)CN2C(=O)c2ccco2)cc1	/	/	/	53	/	/
CC(C)(C)S(=O)(=O)N1Cc2ccc(CO)cc2[C@H]1CCO	/	/	35%	-1	/	/
COc1cc(CN2CCC(CO)(CCOc3ccccc3)CC2)cc(OC)c1OC	14	-1	-6%	-30	9%	5.9µM*
Cc1cccc(CN2CCC(CNC(=O)Cn3ncc4c([nH]c5ccccc54)c3=O)CC2)c1	9	-7	7%	-21	?	?
COc1ccc(C(c2c(NC(=O)c3ccccc3)sc(C)c2C)N2CCN(CCO)CC2)cc1 (configuration not stated)	56*	22*	-8%	-10	?	?
CCOc1ccc(-n2c(=O)c3sccc3n(CC(=O)NCCc3ccc(OC)c(OC)c3)c2=O)cc1	7	1	-19%	?	19%	16%
CC(=O)OCCBr	-4	-3	/	/	/	/
OCC1(CCOc2ccccc2)CCN(Cc2ccc(OC(F)F)cc2)CC1	-7	2	13µM*	13	10µM*	8%
Cc1cccc(Nc2nnc(SC(C)C(=O)NC3CC3)s2)c1 (configuration not stated)	/	/	3%	2	10µM*	13µM*
CCCNc1nc(NCC)nc(OC)n1	3	-1	-1%	?	?	5%
O=S(=O)(c1ccc(SCCOc2ccccc2)nc1)N1CCCC1	/	/	?	-9	?	?
COc1ccc(OCCC(=O)NC2=NCCS2)cc1	62	27*	4%	10	8%	50%
COc1ccc(C(=O)C2CCCN(Cc3cnc(N4CCCC4)s3)C2)cc1OC (configuration not stated)	-6	-2	-9%	-11	?	?
O=C(N[C@H]1CCCCNC1=O)c1cc(COc2ccc(F)cc2F)on1	9	19*	3%	0	-23%	36%
CCN1CCN(C(c2cccnc2)c2c(NC(=O)c3ccco3)sc(C)c2C)CC1 (configuration not stated)	/	/	?	5	4.7µM*	4.1µM*
COC(=O)C1=C(c2ccc(-c3ccccc3)c(F)c2)C[C@@H]2CC[C@H]1N2C(=O)NCCOc1ccc(OC)cc1	/	/	?	67	?	7.4µM*
CCN(CC)c1ccc(C(=O)OCC(=O)Nc2ncccn2)cc1	/	/	-4%	?	/	/
COc1ccc(NC(=O)N2CCN(S(=O)(=O)c3ccc4c(ccn4C)c3)CC2)c(OC)c1	/	/	/	-8	/	/
C/C(=N\NC(=O)CCn1nnc2ccccc21)c1cccs1	51*	33*	2%	-32	39%	30%
Cc1ccc(/C=N/NC(=O)Cc2cccn2C)s1	58*	49*	1%	34	-25%	90%
Cc1cc(=O)oc2cc(OCC(=O)NCCCN3CCOCC3)ccc12	27	-1	-4%	64	?	29%
SMILES	Shiga inhibitor	CHX counter	HCV inhibitor	HCMV inh	Pf growth 96h	Pf growth 48h
O=C1C=C(O)C(n2cncn2)C(c2ccc(F)cc2)C1 (configuration not stated)	16	-9	11%	-37	-7%	i
O=C(Nc1nnc(-c2ccccc2Cl)o1)c1cc2cc([N+](=O)[O-])ccc2s1	-5	-2	-1%	/	4%	1%
COc1ccc(Nc2nc(C)c(-c3ccccc3)s2)cc1	82*	59*	?	3	?	12%
Cc1oc(/N=C/c2ccc(O)cc2O)c(C#N)c1C	117*	37*	-27%	1	3%	-2%
CC1=NN(c2nc(-c3ccc(C)cc3)cs2)C(=O)C1N=Nc1ccc2ccccc2c1 (configuration not stated)	72	18*	16%	62	?	47%
Cc1cc(C)c(NC(=S)N(CCc2ccncc2)C(C)C)c(C)c1	-4	12	5%	?	-7%	10µM*
COc1ccccc1CNC(=O)CSc1ccsc1[N+](=O)[O-]	85*	43*	0%	4	-4%	90%
O=C(c1ccc(-n2cccn2)cc1)N1CCN(c2ncccc2C(F)(F)F)CC1	-12	1	-11%	?	20%	10%
COc1ccc2nc(N3C(=O)/C(=C/c4ccc(Cl)cc4)NC3=S)sc2c1	2	-2	-8%	64	?	14%
CCOc1ccc(S(=O)(=O)N2CCCCC2)cc1NC(=O)C1CSC2(C)CCC(=O)N12 (configuration not stated)	/	/	-17%	-27	?	1µM*
N#CC(C#N)=Cc1ccc(NC(=O)c2ccc(Br)cc2)cc1	75*	47*	-12%	9	7%	11%
C[C@H](N)c1nnc(SCC(N)=O)o1	-6	1	11%	18	23%	6%
COc1cc(/C=C2/C(=N)N3C(=NC2=O)SN=C3S(C)(=O)=O)ccc1OC(=O)c1ccco1	-2	32	8%	12	-6%	-2%
CCCCc1ncc(CN2CCC(n3nccc3NC(=O)C(OC)c3ccccc3)CC2)[nH]1 (configuration not stated)	-4	0	17%	-30	?	12%
COc1ccc(C(=O)Nc2cc(S(=O)(=O)N3CCCCC3)ccc2OC)cc1	/	/	-3%	-4	-7%	11%
O=C(CN1C(=O)NC2(CCCCC2)C1=O)NCCCSc1ccccc1	/	/	-7%	-15	?	?
C/C(=N\NC(=O)c1ccoc1C)c1ccccc1	64*	44*	2%	49	141%	180%
Nc1nc(COc2ccc(F)cc2)nc(N2CCCCC2)n1	-10	19*	-25%	15	22%	22%
CCOC(=O)c1c(NC(=O)CSC2=NN3CCCC(=O)N=C3S2)sc2c1CCCCC2	-6	7	8.9µM*	63	-3%	26%
CCCCC[C@H]1CCCCC[C@@H](O)C[C@H](O)[C@H](O)/C=C/C(=O)O1	/	/	/	-25	/	/
Cc1cc(=O)n2nc(N3CCC(C(=O)Nc4c(C)cccc4C)CC3)sc2n1	/	/	/	-2	/	/
CC(C)(C)NC(=O)CSc1nc(-c2ccc(F)cc2)cs1	83*	32*	?	6	458%	0%
CCCC(=O)N=C1SC2CS(=O)(=O)CC2N1c1ccc(-c2nc3ccc(C)cc3s2)cc1 (configuration not stated)	106*	44*	0%	52	94%	158%
Cc1ccc(CONC(=O)c2ccc(C)cc2)cc1	/	/	-9%	7	449%	350%
O=C(O)CCCC(=O)N1CCOCCOCCOCCOCC1	-6	-7	9%	11	29%	32%

Assay outcomes: PubChem, National Center for Advancing Translational Sciences (NCATS)
